# The list is not random: actives were taken first. Their share in the collection is about 8%.
# HT1080 IDH1KD tx: qHTS for induction of synthetic lethality in tumor cells producing 2HG: qHTS for the HT-1080-IDH1KD cell line; AID 686971, 2013; HT-1080 IDH1 knockdown viability, ATP luminescence, 48 h; actives 2% (n = 360,000); Potency, µM (highest dose often 46.1 µM), hits mostly cytotoxic
#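 Cytotoxicity counter-line: IDH1KD HT-1080, 48 h, CellTiter-Glo. Curves classed by r2, magnitude and activity.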
# KB-V1 cytotox: qHTS assay for MDR1-selective chemotherapeutics: Primary screen using the drug-selected MDR subline cells KB-V1. KB-V1 MDR cells viability, CellTiter-Glo, 72 h. Potency, µM (highest dose often 46.1 µM), usual class: cytotoxic. actives 3.4% (n = 400,000). AID 1347076, 2019; further: nearly all actives have a fitted effect of over 60% in size
#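 Cytotoxicity toward P-gp-expressing KB-V1 cells was determined as loss of CellTiter-Glo luminescence after 72 h at 37 degrees C. Compounds were tested in quantitative HTS format across a concentration range, with curves fitted to normalized data.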
# MCF10A rerep: A quantitative high throughput screen for small molecules that induce DNA re-replication in MCF 10a normal breast cells | MCF 10A DNA re-replication, Hoechst nuclear intensity, 48 h | Potency, µM (top dose mostly 46.1 µM), hits mostly activators | actives 2.9% (n = 350,000) | AID 624296, 2012; further: nearly all actives have a fitted effect of over 50% in size
# HT1080-NT tox: qHTS for induction of synthetic lethality in tumor cells producing 2HG: qHTS for the HT-1080-NT fibrosarcoma cell line. actives 1.6% (n = 360,000). HT-1080-NT fibrosarcoma viability, CellTiter-Glo ATP luminescence, 48 h. Potency, µM (highest dose often 46.1 µM), usual class: cytotoxic;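 further: NT is the 2HG producing partner of a matched IDH1 knockdown line; nearly all actives have a fitted effect of over 55% in size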
#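 Viability by CellTiter-Glo luminescence after 48 h compound exposure at 37C of HT-1080-NT cells (750/well, RPMI, 5% FBS). % activity scaled between DMSO wells and medium-only wells, then curve-fitted and categorized by curve class.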
# SW480 rereplic: A quantitative high throughput screen for small molecules that induce DNA re-replication in SW480 colon adenocarcinoma cells. SW480 DNA re-replication, Hoechst DNA content imaging, 48 h. Potency, µM (doses to about 46.1 µM), hits mostly activators. actives 1.8% (n = 340,000); further: nearly all actives have a fitted effect of over 55% in size
#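 Per well, 250 cells were exposed to pinned compound for 48 hr. Nuclear DNA was visualised with Hoechst (40 min, 37 C) and total object intensity recorded by fluorescence scanning.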
# KB-3-1 cytotox: qHTS assay for MDR1-selective chemotherapeutics: Primary screen using the parental adenocarcinoma cell KB-3-1 | KB-3-1 viability, CellTiter-Glo ATP luminescence, 72 h | Potency, µM (highest dose often 46.1 µM), usual class: cytotoxic | actives 1.4% (n = 400,000) | AID 1347075, 2019; further: nearly all actives have a fitted effect of over 60% in size
#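 Cells are dispensed, compounds pinned in, plates held at 37 °C for 72 h, then CellTiter-Glo is added and luminescence read after 10 minutes. Cell line: parental KB-3-1 in phenol-red-free DMEM, 10% FBS.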
# Hits are given with their value; - = inactive; ? = inconclusive; . = no result shown. The call rests on the fitted dose curve; in most records, active means well fitted curve in the direction sought with a large enough effect; inconclusive means small, poorly fitted or top-dose-only effect, or another doubt; inactive means no such curve, though single readings can be large; an effect the other way counts as inactive or inconclusive.
SMILES,HT1080 IDH1KD tx,KB-V1 cytotox,MCF10A rerep,HT1080-NT tox,SW480 rereplic,KB-3-1 cytotox
O=C(NCCc1csc(-c2cccnc2)n1)c1ccc(F)c(F)c1,.,13µM,.,.,.,-
CCN(CC)c1ccc(NC(=O)c2ccc3c(c2)OCO3)cc1,21µM,?,-,?,?,?
Cc1ccc(C(=O)Nc2cc3c(cc2Cl)OCCCO3)cc1,-,-,-,-,-,-
CCC(=O)Nc1ccccc1-c1nc2ccccc2n(C(CC)C(=O)Nc2cccc(C(C)=O)c2)c1=O (stereo not given),.,-,.,.,.,-
COc1ccc(CN2CC(=O)N3[C@H]4c5ccccc5OC[C@@H]4[C@H](c4ccccc4)[C@]3(C)C2=O)cc1,-,-,-,-,-,?
O=C(CSc1nnc(-c2cccnc2)n1Cc1ccco1)c1ccc2ccccc2c1,-,14.6µM,-,-,-,-
CCOC(=O)c1ccccc1NC(=O)C1CCCO1 (stereo not given),-,-,-,-,-,-
CC1Cc2ccccc2N1C(=S)NC(=O)c1ccc(Cl)cc1Cl (stereo not given),-,16.4µM,-,-,-,-
CCN1CCN(Cc2ccc(OC)c(OCc3ccccc3)c2)CC1,-,-,-,-,-,-
CCOc1cc(CNc2ccc(N3CCCC3)cc2)cc(Cl)c1OC,?,?,?,?,16µM,?
Cc1nn(CC(=O)Nc2cc(S(=O)(=O)N(C)C)ccc2Cl)c(C)c1[N+](=O)[O-],-,20.6µM,-,-,-,-
CCc1nnc(NC(=O)c2ccccc2NC(=O)C2CCN(C(=O)c3ccco3)CC2)s1,.,-,.,.,.,?
COc1cccc(-n2c(SCC(N)=O)nc3c(oc4ccccc43)c2=O)c1,.,-,.,.,.,-
CCOC(=O)C1(CCOC)CCN(C/C=C/c2ccccc2OC)CC1,-,-,-,-,-,?
COc1ccc(-n2c(Cc3cccn3C)nnc2SCC(=O)NCc2ccc(F)cc2)cc1,-,?,-,-,-,-
CC(=O)Nc1ccc(C(=O)N2CCCC(c3cc(C(=O)Nc4ccccc4Cl)no3)C2)cc1 (stereo not given),-,-,.,?,.,-
CCNc1nc(C#N)nc(Nc2ccccc2)n1,.,-,.,.,.,?
C=C(C(=O)O)c1ccc2ccccc2c1,.,-,.,.,.,-
O=[N+]([O-])c1cc(C(F)(F)F)ccc1NCCCCNS(=O)(=O)c1ccc(Cl)cc1,?,21µM,-,?,?,?
N#C/C(=C\c1cc([N+](=O)[O-])ccc1Cl)C(N)=O,?,-,21µM,?,8.2µM,-
CCOC(=O)[C@]12CCC=C1N(Cc1cccc3ccccc13)C(=O)[C@H](CC(=O)NCc1ccccc1)C2,-,?,.,-,.,-
CCCCOCCCNC(=O)C1CCCCC1,-,-,12µM,-,?,-
O=C(Nc1cccc(C(F)(F)F)c1)c1cccnc1N1CCCC1,-,-,-,-,-,-
Cc1ccc(NC(=O)c2nnn(CC(=O)Nc3ccc4c(c3)OCO4)c2N)cc1C,-,-,-,-,-,-
CC1=C(C(=O)Nc2ccc(Cl)cc2)C(C(C)C)n2nc(SCc3cccc(C)c3)nc2N1 (stereo not given),.,?,.,.,.,-
SMILES,HT1080 IDH1KD tx,KB-V1 cytotox,MCF10A rerep,HT1080-NT tox,SW480 rereplic,KB-3-1 cytotox
O=C(CCN1C(=O)/C(=C/c2ccccc2Cl)SC1=S)N1CCOCC1,-,.,23.1µM,-,?,.
CC1=CC(C)(C)Nc2ccc(OC(=O)C(C)N3C(=O)c4ccccc4C3=O)cc21 (stereo not given),18µM,?,?,21µM,3.7µM,?
N#CCCn1c(-c2nonc2NC(=O)c2ccccc2Cl)nc2ccccc21,-,-,-,-,-,-
Oc1ccc(Br)cc1C=Nc1ccc2c3c(cccc13)CC2,-,-,?,-,-,-
C[C@H](NC(=O)c1nc[nH]c1C(=O)NC1CCN(C(=O)OC(C)(C)C)CC1)C(=O)OC(C)(C)C,-,-,-,-,0.16µM,-
Cc1ccc2c(c1)nnn2C1CCN(CC(=O)N(c2ccccc2)c2ccccc2)CC1,-,9.2µM,-,-,-,?
Cc1ccc(C(=O)NCCc2csc(-c3cccnc3)n2)cc1,-,-,-,-,-,-
CCCCc1nc2cc(C(=O)N3CCN(c4cnccn4)CC3)ccc2o1,-,-,-,-,-,-
O=C(/C=C1\NC2(CCCC2)Cc2ccccc21)C(=O)N/N=C/c1ccccc1O,?,?,?,23.1µM,?,?
COC(=O)c1ccc2nc(C)cc(Nc3ccccc3C)c2c1,-,-,-,-,-,-
CCOc1ccc(NS(=O)(=O)c2ccc(-c3cnc(C4CC4)o3)cc2)cc1,?,16µM,6.5µM,?,-,?
CCOc1ccc(Br)cc1S(=O)(=O)Nc1ccc(C(=O)Nc2ccc(C)cc2)cc1,-,7.3µM,?,-,-,-
Cc1cc(C)cc(N2C(=O)C=CC2=O)c1,?,-,6.5µM,?,16µM,?
NC(=O)c1sc2nc3c(c(-c4cccs4)c2c1N)CCCCC3,-,-,12.6µM,-,?,-
O=S(=O)(c1cccc(-c2nc3ccccc3s2)c1)N1CCOCC1,-,16.4µM,-,-,-,?
CC1CCN(C(=O)CSc2nc3ccccc3s2)CC1,-,15µM,?,-,-,-
Cc1ccc(-n2ncc3c(=O)n(CC(=O)N4CCN(c5ccccc5F)CC4)cnc32)cc1C,-,-,?,-,-,-
N#C/C(=C(/O)c1ccc([N+](=O)[O-])s1)c1nc2ccccc2[nH]1,?,-,-,?,?,?
Cc1ccccc1S(=O)(=O)Nc1nc2ccccc2nc1N1CCc2ccccc2C1,-,21µM,-,-,?,-
CCOC(=O)C(C)Oc1cccc2c(=O)n(CC(=O)NCc3ccc4c(c3)OCO4)ccc12 (stereo not given),?,7.3µM,6.5µM,?,4.1µM,6.5µM
COC(=O)c1ccc(-n2c(C)cc(C(=O)CCl)c2C)cc1,?,-,12µM,?,?,?
Cc1cn([C@H]2C[C@H](N=[N+]=[N-])[C@H](CO)O2)c(=O)[nH]c1=O,.,.,-,.,-,.
C=CCC(CC=C)(CNC(=O)C(=O)Nc1cc(C)ccc1OC)c1ccc(OC)c(OC)c1,.,-,.,.,.,-
O=C(NNc1nc(-c2ccccc2)cs1)c1ccccc1,-,16µM,?,-,-,?
CCCN(CC(=O)Nc1ccc(C)cc1Br)CC(=O)Nc1ccc(F)c(F)c1F,-,8.2µM,?,-,-,-
